# According to PubChem BioAssay AID1347056 (Sanford-Burnham Center for Chemical Genomics, 2019):
# In all, about 360,000 compounds went through this assay and about 3,600 (1%) were called active. For the sample, actives were picked, then their nearest neighbours and some compounds at random. Values without a mark were called inactive.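 Rule for the calls: active = compounds whose plate-normalised and pattern-corrected inhibition of the luciferase reporter signal at the single screening dose is 50% or more; inactive = the rest.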
# Assay: inhibitors of TROY-driven NF-kB signaling, primary screen, Q293 LMP1-TROYcd cells, NF-kB luciferase, uHTS (AID 1347056)
# Conditions: Q293 LMP1-TROYcd NF-kB luciferase reporter, 4 h; at 10 µM; stronger effect = higher value
row,SMILES,inhibition
1,CN(C(=O)Nc1ccc(Cl)cc1)n1cnc2ccccc2c1=O,-48.7%
2,Cc1ccc2c(C)c(C(=O)N(C)CCC3CCCCO3)oc2c1C (stereo unspecified),-35.3%
3,O=c1c2ccccc2c(-c2ccc(F)cc2)nn1-c1ccc(C(F)(F)F)cc1,-12.3%
4,O=C1c2ccccc2C(=O)N1CCC#Cc1ccc2cc(C3(O)CCCCC3)oc(=O)c2c1,64.8% (active)
5,CC1CN(C2CCCCC2)c2nc3c(c(=O)n(C)c(=O)n3C)n2C1 (stereo unspecified),-2.69%
6,CN1CCN(CCCCOc2cccc3ccccc23)CC1,-39.4%
7,O=C(COc1ccc2c3c(c(=O)oc2c1)CCC3)NC1CCCCC1,-1.91%
8,CCCNC(=O)c1ccccc1NC(=O)CSCc1ccc(OC)cc1,-1.25%
9,CCC(=O)Nc1ccccc1C(=O)N1CCN(Cc2ccccc2)CC1,12.5%
10,Cc1ccc(-c2nc3ccc(Cl)cn3c2Cc2ccccc2)cc1,-69.6%
11,COC(=O)C1=C(N)Oc2cc(C)oc(=O)c2C1c1cccnc1 (stereo unspecified),-1.83%
12,CC[C@@H]1Cc2cc(O)ccc2C2=C1c1ccc(O)cc1C[C@H]2CC,59.9% (active)
13,Cc1nnc(SC(C(=O)Nc2cc(Cl)cc(Cl)c2)c2ccccc2)[nH]c1=O (stereo unspecified),54.4% (active)
14,Cc1ccc(-c2csc(NC(=O)Cn3[nH]c(=O)c4ccccc4c3=O)n2)cc1,55.9% (active)
15,CCCNC(=O)c1c(Cl)cnn1-c1ccc(C)cc1,-51.1%
16,C/C(=N\NC(=O)c1ccc(NS(=O)(=O)c2cccs2)cc1)c1ccc2ccccc2c1,-29.3%
17,N#Cc1c(/N=C/N2CCCC2)oc(-c2ccccc2)c1-c1ccccc1,51.8% (active)
18,Cc1cnc(CN(C)C(=O)CC2C(=O)NCCN2Cc2cccc(F)c2F)[nH]1 (stereo unspecified),3.88%
19,CCOC(=O)C1CCCN(C(=O)Cn2ncc3c(=O)oc4ccc(C)cc4c32)C1 (stereo unspecified),1.47%
20,CCN(CCCNC(=O)CCn1c(=O)[nH]c2ccsc2c1=O)c1ccccc1,0.42%
21,CC(=O)Nc1ccc(C(=O)CSc2nc3ccc(C)cc3[nH]2)cc1,-46.4%
22,O=C(C1CCN(c2nnc(-n3cccc3)s2)CC1)N1CCc2ccccc2C1,22.4%
23,Fc1ccccc1-c1cc2cc3c(cc2cn1)OCO3,-40.9%
24,Cc1ccccc1OCCC(=O)Nc1c(C)n(C)n(-c2ccccc2)c1=O,1.55%
25,COC(=O)[C@@H]1C[C@H]2CC[C@H](O)C[C@H]2N1Cc1ccc(N2CCN(C)CC2)cc1,4.5%
26,CN(CCc1ccccn1)C(=O)c1ccc(OC2CCN(CCc3ccccc3)CC2)cc1,-24%
